The text below walks through data of PubChem BioAssay.

Where “and” joins values, the source holds several entries; their conditions need not be identical. Equal entries are not always repeated. Calls of active or inactive are those of the source.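 The calls were made as follows, unless noted: active = mean z-score across replicates of 1.96 or higher in either the MELAS or the Rieske mutant cell line; inactive = the rest.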

Experiment [1] is described as follows: sensitizers of A549 cells to miR-34 induction, primary screen, imaging, A549 dox-inducible miR-34, nuclei and caspase counts (AID 1347080;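 active = compounds whose cell count with miR-34 switched on is under 0.7 times the count with it off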). To be noted: A549 miR-34 inducible, Hoechst nuclei count, 48 h.
Experiment [2] in a line: survival rescue of mitochondrial mutant cells in low glucose, primary screen, MELAS cybrids, Rieske KO mouse fibroblasts, CellTiter-Glo (AID 1508586).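 Also: z relative to plate mean and SD of compound and empty wells.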
The mark [3] stands for this setting: stronger effect = lower value, cell number ratio, induced over uninduced.
[4] abbreviates: measured here: relative caspase fold change +Dox/-Dox.
Where [5] appears, read: measured here: total cells with miR-34 induction, stronger effect = lower value.
Where [6] appears, read: measured here: total cells without miR-34 induction.
[7] abbreviates: MELAS cybrid survival, CellTiter-Glo 48 h, stronger effect = higher value.
The mark [8] stands for this setting: Rieske KO mouse fibroblast survival, CellTiter-Glo 72 h.
Also: test concentration not given here.

Turning to `CC(OC1OCCN(Cc2nn(P(=O)(O)O)c(=O)[nH]2)C1c1ccc(F)cc1)c1cc(C(F)(F)F)cc(C(F)(F)F)c1` (configuration not stated), the fold change is 1.01 (inactive) in experiment [1] (setting [3]) and 0.443 in experiment [1] (setting [4]). Further, the figures for the cell count in experiment [1] (setting [5]) and in experiment [1] (setting [6]) were 5980 and 5920, respectively. For the same compound, the figures for the z-score in experiment [2] (setting [7]) and in experiment [2] (setting [8]) were -0.192 (inactive) and -0.0927, respectively.
For `CS(=O)(=O)c1ccc(C(O)C(CO)NC(=O)C(Cl)Cl)cc1` (configuration not stated), the figures for the fold change in experiment [1] (setting [3]) and in experiment [1] (setting [4]) were 0.959 (inactive) and 1.06, respectively. Moreover, the cell count in experiment [1] (setting [5]) was found to be 8650; in experiment [1] (setting [6]), 9010. Further, the values for the z-score in experiment [2] (setting [7]) and in experiment [2] (setting [8]) were -0.348 (inactive) and 0.589, respectively.
Take `COc1cc(C=CC(=O)C=C(O)C=Cc2ccc(O)c(OC)c2)ccc1O`: the fold change was 0.901 (inactive) in experiment [1] (setting [3]) and 0.689 in experiment [1] (setting [4]). Besides, the cell count in experiment [1] (setting [5]) is 8110; in experiment [1] (setting [6]), 9000. In addition, the values for the z-score in experiment [2] (setting [7]) and in experiment [2] (setting [8]) were -0.431 (inactive) and 0.0298, respectively.
As to `CC1(C)S[C@H]2C(NC(=O)C(N)c3ccc(O)cc3)C(=O)N2C1C(=O)O` (some centres not stated), the fold change is 1.01 (inactive) in experiment [1] (setting [3]) and 0.573 in experiment [1] (setting [4]). Besides, the values for the cell count in experiment [1] (setting [5]) and in experiment [1] (setting [6]) were 8190 and 8150, respectively. Further, the z-score was -0.00212 (inactive) in experiment [2] (setting [7]) and -0.0136 in experiment [2] (setting [8]).
Consider `COC(=O)NC(C(=O)NC(Cc1ccccc1)C(O)CN(Cc1ccc(-c2ccccn2)cc1)NC(=O)C(NC(=O)OC)C(C)(C)C)C(C)(C)C` (configuration not stated), for which the fold change was 0.891 (inactive) in experiment [1] (setting [3]) and 0.981 in experiment [1] (setting [4]). Also, the cell count stood at 6490 in experiment [1] (setting [5]) and 7280 in experiment [1] (setting [6]). The values for the z-score in experiment [2] (setting [7]) and in experiment [2] (setting [8]) were -0.349 (inactive) and 0.446, respectively.
Turning to `CCOC(=O)N1c2ccc(C(F)(F)F)cc2C(N(Cc2cc(C(F)(F)F)cc(C(F)(F)F)c2)C(=O)OC)CC1CC` (configuration not stated), the fold change is 0.939 (inactive) in experiment [1] (setting [3]) and 0.794 in experiment [1] (setting [4]). Besides, the cell count in experiment [1] (setting [5]) stood at 8370; in experiment [1] (setting [6]) it was 8920. Moreover, the z-score in experiment [2] (setting [7]) is -0.304 (inactive); in experiment [2] (setting [8]) it was 0.988.
For `CCC(=O)O[C@@]1(C(=O)SCF)C(C)C[C@H]2[C@@H]3CC(F)C4=CC(=O)C=C[C@]4(C)[C@]3(F)C(O)C[C@@]21C` (some centres not stated), the fold change in experiment [1] (setting [3]) was 0.849 (inactive); in experiment [1] (setting [4]), 1.14. In addition, the cell count in experiment [1] (setting [5]) turned out to be 4990; in experiment [1] (setting [6]) it was 5880. Further, the z-score is -0.525 (inactive) in experiment [2] (setting [7]) and -0.481 in experiment [2] (setting [8]).
As for `O=C(O)c1ccc(C=C2SC(=S)N(c3cccc(C(F)(F)F)c3)C2=O)cc1`, the fold change in experiment [1] (setting [3]) was 0.824 (inactive); in experiment [1] (setting [4]) it was 0.518. Besides, the cell count in experiment [1] (setting [5]) stood at 6780; in experiment [1] (setting [6]), 8220. For the same compound, the figures for the z-score in experiment [2] (setting [7]) and in experiment [2] (setting [8]) were -0.207 (inactive) and -3.49, respectively.
As for `CC(C)(C(=O)NCC(F)(F)C(F)(F)F)C(=O)NC1C(=O)Nc2ccccc2-c2ccccc21` (configuration not stated), the fold change in experiment [1] (setting [3]) was 0.97 (inactive); in experiment [1] (setting [4]), 0.87. Further, the cell count in experiment [1] (setting [5]) stood at 7630; in experiment [1] (setting [6]), 7860. The z-score in experiment [2] (setting [7]) is -0.378 (inactive); in experiment [2] (setting [8]), 0.321.
As for `O=C(O)C(S)=Cc1c[nH]c2ccc(F)cc12`, the fold change was 0.952 (inactive) in experiment [1] (setting [3]) and 0.47 in experiment [1] (setting [4]). Further, the cell count in experiment [1] (setting [5]) is 7180; in experiment [1] (setting [6]) it was 7550. The z-score was -0.325 (inactive) in experiment [2] (setting [7]) and -0.491 in experiment [2] (setting [8]).
On to `Fc1ccc(C(c2ccc(F)cc2)N2CCN(CC=Cc3ccccc3)CC2)cc1`, for which the fold change in experiment [1] (setting [3]) is 0.899 (inactive); in experiment [1] (setting [4]) it was 0.978. The cell count is 7880 in experiment [1] (setting [5]) and 8760 in experiment [1] (setting [6]). The z-score is -0.335 (inactive) in experiment [2] (setting [7]) and 0.411 in experiment [2] (setting [8]).
As to `NC1CCCN(c2c(C=C3SC(=O)NC3=O)cccc2-c2ccccc2)C1` (configuration not stated), the fold change in experiment [1] (setting [3]) is 0.91 (inactive); in experiment [1] (setting [4]), 0.316. Besides, the figures for the cell count in experiment [1] (setting [5]) and in experiment [1] (setting [6]) were 8290 and 9110, respectively. Further, the z-score in experiment [2] (setting [7]) was -0.282 (inactive); in experiment [2] (setting [8]), 0.224.
On to `O=C(Nc1ccccc1)N1CCN(c2nc(-c3ccccc3)ns2)CC1`, for which the fold change in experiment [1] (setting [3]) was 1.02 (inactive); in experiment [1] (setting [4]) it was 0.483. For the same compound, the values for the cell count in experiment [1] (setting [5]) and in experiment [1] (setting [6]) were 7250 and 7080, respectively. The z-score is -0.215 (inactive) in experiment [2] (setting [7]) and 0.0401 in experiment [2] (setting [8]).
As for `CC(=O)SC1CC2=CC(=O)CC[C@]2(C)[C@@H]2CC[C@@]3(C)[C@@H](CC[C@]34CCC(=O)O4)[C@H]12` (some centres not stated), the values for the fold change in experiment [1] (setting [3]) and in experiment [1] (setting [4]) were 0.898 (inactive) and 0.8, respectively. In addition, the cell count in experiment [1] (setting [5]) came to 7310; in experiment [1] (setting [6]), 8140. For the same compound, the z-score in experiment [2] (setting [7]) is -0.198 (inactive); in experiment [2] (setting [8]), -0.323.
Take `CN1CCC(NC(=O)c2cc(-c3c(O)cc(O)cc3Oc3ccc([N+](=O)[O-])cc3)on2)CC1`: the values for the fold change in experiment [1] (setting [3]) and in experiment [1] (setting [4]) were 1.08 (inactive) and 0.376, respectively. The cell count was 2520 in experiment [1] (setting [5]) and 2330 in experiment [1] (setting [6]). Besides, the z-score in experiment [2] (setting [7]) is 2.88 (active); in experiment [2] (setting [8]) it was -1.28.
Consider `COc1ccc(C2CC(=O)c3c(O)cc(OC4OC(COC5OC(C)C(O)C(O)C5O)C(O)C(O)C4O)cc3O2)cc1O` (configuration not stated), for which the fold change in experiment [1] (setting [3]) is 0.944 (inactive) and 0.996 (inactive); in experiment [1] (setting [4]), 0.804 and 0.887. Further, the cell count was 9100 and 9620 in experiment [1] (setting [5]); 9630 and 9660 in experiment [1] (setting [6]). The z-score in experiment [2] (setting [7]) was -0.317 (inactive) and -0.329 (inactive); in experiment [2] (setting [8]), 0.0192 and 0.287.
Consider `CC(C)(C)NS(=O)(=O)c1cncc(-c2cc(F)c3nc(N)nn3c2)c1`, for which the fold change was 0.874 (inactive) in experiment [1] (setting [3]) and 1.55 in experiment [1] (setting [4]). Moreover, the cell count in experiment [1] (setting [5]) stood at 8160; in experiment [1] (setting [6]), 9340. The z-score in experiment [2] (setting [7]) is -0.353 (inactive); in experiment [2] (setting [8]), -0.161.
`C=C1C(=CC=C2CCC[C@]3(C)C(C(C)CCCC(C)(C)O)CC[C@@H]23)CC(O)CC1O` (some centres not stated): the values for the fold change in experiment [1] (setting [3]) and in experiment [1] (setting [4]) were 0.915 (inactive) and 1.06, respectively. In addition, the cell count was found to be 6550 in experiment [1] (setting [5]) and 7160 in experiment [1] (setting [6]). For the same compound, the results for the z-score in experiment [2] (setting [7]) and in experiment [2] (setting [8]) were -0.468 (inactive) and 0.543, respectively.
For the compound `OC(c1cc(C(F)(F)F)nc2c(C(F)(F)F)cccc12)[C@H]1CCCCN1` (some centres not stated), the fold change is 0.875 (inactive) in experiment [1] (setting [3]) and 0.688 in experiment [1] (setting [4]). Besides, the cell count was 5320 in experiment [1] (setting [5]) and 6090 in experiment [1] (setting [6]). Moreover, the z-score in experiment [2] (setting [7]) is 0.101 (inactive); in experiment [2] (setting [8]), -0.0437.
Take `CC(CN1CC(=O)NC(=O)C1)N1CC(=O)NC(=O)C1` (configuration not stated): the fold change was 0.969 (inactive) in experiment [1] (setting [3]) and 1.09 in experiment [1] (setting [4]). Moreover, the cell count came out at 5760 in experiment [1] (setting [5]) and 5950 in experiment [1] (setting [6]). The results for the z-score in experiment [2] (setting [7]) and in experiment [2] (setting [8]) were -0.442 (inactive) and 0.325, respectively.
In the case of `CC(=O)OCC(=O)[C@]1(O)CC[C@H]2[C@@H]3CCC4=CC(=O)CC[C@]4(C)[C@@H]3C(=O)C[C@@]21C`, the fold change in experiment [1] (setting [3]) was 0.938 (inactive); in experiment [1] (setting [4]) it was 0.685. The cell count in experiment [1] (setting [5]) was found to be 9630; in experiment [1] (setting [6]), 10300. For the same compound, the z-score in experiment [2] (setting [7]) is -0.429 (inactive); in experiment [2] (setting [8]) it was -0.073.
With `NC(Cc1cc(I)c(Oc2cc(I)c(O)c(I)c2)c(I)c1)C(=O)O` (configuration not stated), the fold change is 0.891 (inactive) in experiment [1] (setting [3]) and 1.04 in experiment [1] (setting [4]). Moreover, the cell count in experiment [1] (setting [5]) worked out at 8130; in experiment [1] (setting [6]), 9130. For the same compound, the figures for the z-score in experiment [2] (setting [7]) and in experiment [2] (setting [8]) were -0.238 (inactive) and -1.06, respectively.
